Results taken from PubChem BioAssay AID743048 (Broad Institute, 2013).
Measured potencies and affinities stand elsewhere. Activity calls are given as the source filed them. The rule behind the calls is not given here.

Biological target: Paired box protein Pax-2 (Homo sapiens) (UniProt Q02962)
Assay: PAX2 cell-based inhibition, dose response, selectivity assay for PAX8 inhibitor project, plate reader, dry powder samples (AID 743048)

Paired box protein Pax-2 (Homo sapiens), sequence (Q02962 whole entry, looked up): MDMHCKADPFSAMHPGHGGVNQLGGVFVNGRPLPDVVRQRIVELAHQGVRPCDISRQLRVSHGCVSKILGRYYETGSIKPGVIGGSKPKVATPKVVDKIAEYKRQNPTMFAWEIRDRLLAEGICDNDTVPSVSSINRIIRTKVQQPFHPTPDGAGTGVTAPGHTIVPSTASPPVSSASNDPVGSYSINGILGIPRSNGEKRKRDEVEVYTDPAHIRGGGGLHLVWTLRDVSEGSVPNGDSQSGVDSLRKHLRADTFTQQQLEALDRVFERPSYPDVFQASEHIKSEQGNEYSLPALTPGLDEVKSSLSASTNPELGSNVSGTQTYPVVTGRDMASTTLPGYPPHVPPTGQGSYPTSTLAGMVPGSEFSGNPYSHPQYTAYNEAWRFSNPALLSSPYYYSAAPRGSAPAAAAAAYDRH

With `N#C[C@H]1N[C@H](CO)[C@@H]1c1ccc(C#Cc2ccccc2F)cc1` the outcome was “inactive”.
In the case of `NS(=O)(=O)c1ccc(CCN2C(=O)/C(=C\c3ccc(Cl)cc3)SC2=S)cc1`, the outcome is reported as “inactive”.
For `CN(C[C@H]1N[C@@H](CO)[C@@H]1c1ccc(C2=CCCC2)cc1)C(=O)c1cccc(F)c1`, the outcome was “inactive”.
With `C[C@H]1CN([C@@H](C)CO)C(=O)CCCn2nncc2CO[C@@H]1CN(C)C(=O)Nc1ccc(-c2cccs2)cc1` the outcome was “inactive”.
`CN(C[C@H]1N[C@@H](CO)[C@@H]1c1ccc(C2=CCCC2)cc1)C(=O)c1ccncc1` was tested, and the outcome was “inactive”.
With `CC(=O)Nc1ccc(NC(=O)c2nc(S(=O)(=O)Cc3ccccc3)ncc2Cl)cc1` the outcome was “inactive”.
With `Cc1ccc(-c2csc(NC3OC(=O)c4ccccc43)n2)cc1` (stereo not drawn) the outcome was “inactive”.
`C[C@@H]1CN([C@H](C)CO)C(=O)CCCn2cc(nn2)CO[C@H]1CN(C)C(=O)Nc1ccc(-c2cccs2)cc1` was tested, and the outcome was “inactive”.
With `CC(C)c1cc(C(=O)OCC(=O)N2CCN(C(=O)c3ccco3)CC2)c(O)c(C(C)C)c1` the outcome was “inactive”.
`CN(C[C@H]1N[C@@H](CO)[C@@H]1c1ccc(C2=CCCC2)cc1)C(=O)c1ccc(F)cc1` was tested, and the outcome was “inactive”.
For `COc1ccc(-c2cc(C(F)(F)F)nc(S(=O)(=O)CCCC(=O)Nc3cc(C)on3)n2)cc1OC`, the outcome was “inactive”.
In the case of `O=C1/C(=C/c2cccc(Br)c2)SC(=S)N1CCC(=O)N(CCO)c1ccccc1`, the outcome is reported as “inactive”.
`O=C(CCCN1C(=O)/C(=C\c2cccc(Br)c2)SC1=S)Nc1ccccn1` was tested, and the outcome was “inactive”.
`N#C[C@@H]1[C@@H](c2ccc(-c3cccc(F)c3)cc2)[C@H](CO)N1C(=O)NC1CCCC1` was tested, and the outcome was “inactive”.
In the case of `COc1cccc2sc(N(CCCN(C)C)C(=O)CCS(=O)(=O)c3ccccc3)nc12`, the outcome is reported as “inactive”.
`O=C(CCCN1C(=O)/C(=C\c2cccc(Br)c2)SC1=S)Nc1cccnc1` was tested, and the outcome was “inactive”.
For `O=C(CCS(=O)(=O)c1ccccc1)Nc1nc2ccc(F)cc2s1`, the outcome was “inactive”.
With `CC1(C)CC(=O)c2sc(NC(=O)CCS(=O)(=O)c3ccccc3)nc2C1` the outcome was “inactive”.
